Screening data (PubChem)
Shown are actives, neighbours in structure and some others; about 4.6% of the full set was active somewhere.
KKLEB tox – counter-screen for CF NF-kB inhibitors: cytotoxicity; 360,000 compounds, 0.36% hits; KKLEB CF airway cells viability, ATPlite luminescence, overnight; hits give low values; cells stimulated with P. aeruginosa culture filtrate; AID 602141; activity change (cytotoxicity), % at 5 µM;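 active = corrected activity change at or below -50% at 5 µM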
ABHD5 PLIN5 PPI – blocks binding of human ABHD5 to perilipin-5. Split G. princeps luciferase complementation, luminescence, 4 h. inhibition, % at 4 µM. 360,000 compounds, 0.78% hits;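 active = inhibition above the mean inhibition across every tested compound plus 3 SD, cut at about 22% in these data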;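 note: 0% = DMSO only wells and the 100% control is not disclosed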
Target sequence (Q00G26 whole entry, looked up): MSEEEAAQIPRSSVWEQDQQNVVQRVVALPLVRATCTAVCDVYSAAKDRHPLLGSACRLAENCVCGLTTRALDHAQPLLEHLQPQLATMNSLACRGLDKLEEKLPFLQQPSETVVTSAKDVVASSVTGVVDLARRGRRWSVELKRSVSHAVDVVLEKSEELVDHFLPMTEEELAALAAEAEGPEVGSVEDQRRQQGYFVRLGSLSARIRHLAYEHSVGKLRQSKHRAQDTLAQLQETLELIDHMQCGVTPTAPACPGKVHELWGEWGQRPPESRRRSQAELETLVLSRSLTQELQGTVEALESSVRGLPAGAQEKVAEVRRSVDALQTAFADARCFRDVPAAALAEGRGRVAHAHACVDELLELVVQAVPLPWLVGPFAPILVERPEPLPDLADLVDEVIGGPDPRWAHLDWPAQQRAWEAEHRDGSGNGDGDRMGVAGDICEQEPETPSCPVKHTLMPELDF
Target sequence (Q8WTS1 whole entry, looked up): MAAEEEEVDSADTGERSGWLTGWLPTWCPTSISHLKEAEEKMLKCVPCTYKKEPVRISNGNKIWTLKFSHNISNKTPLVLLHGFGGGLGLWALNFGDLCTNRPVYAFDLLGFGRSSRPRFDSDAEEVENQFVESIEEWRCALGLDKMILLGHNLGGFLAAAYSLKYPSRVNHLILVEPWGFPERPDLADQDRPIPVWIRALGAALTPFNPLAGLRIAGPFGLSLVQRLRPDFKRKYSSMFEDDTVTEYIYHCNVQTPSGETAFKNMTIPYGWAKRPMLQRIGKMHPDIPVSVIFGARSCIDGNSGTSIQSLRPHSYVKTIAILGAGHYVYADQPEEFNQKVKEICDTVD
HIF-2a block – inhibitors of HIF-2a | 786-0 RCC cells HIF-2a reporter, luciferase luminescence, overnight | inhibition, % at 18.8 µM | 360,000 compounds, 0.72% hits;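 active = inhibition of the luminescence signal of 40% or more relative to plate controls, in a single-dose primary screen at 18.75 µM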
Peg3 prom inh – inhibitors of Peg3 promoter; inhibition, % at 20 µM; HeLa PEG-Prom luciferase reporter, luminescence, overnight; 360,000 compounds, 1.7% hits; AID 588405;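 active = inhibition of at least 50% at 20 µM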
Mdm2 MdmX PPI – disrupts the human Mdm2-MdmX interaction; 330,000 compounds, 3% hits; inhibition, % at 8 µM; SaOS-2 split-luciferase Mdm2/MdmX complementation, luminescence;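 active = inhibition of at least 50% at 8 µM in the primary screen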
CF NFkB inh – blocks PAF-induced NF-kB reporter in cystic fibrosis cells; KKLEB NF-kB-GFP reporter, GFP fluorescence overnight; inhibition, % at 5 µM; 360,000 compounds, 0.86% hits; AID 588850;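 active = at least 50% inhibition at 5 µM, scaled per plate between neutral and stimulator controls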;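 note: PAF is a Pseudomonas aeruginosa culture filtrate used as stimulus; plate controls were PAF-stimulated DMSO wells for no effect and unstimulated DMSO wells for full effect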
HIF-2a inh conf – HIF-2a inhibition, single concentration confirmation; shares compounds with HIF-2a block; 786-0 RCC cells, HIF-2a luciferase reporter luminescence, overnight; inhibition, % at 18.8 µM; 1,800 compounds, 56% hits; AID 651580;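 active = mean inhibition across four replicates of at least 40 percent at the single tested concentration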
HIF-1a counter – counter-screen for HIF-2a inhibitors: HIF-1a inhibition in MiaPaCa-2 cells; shares compounds with HIF-2a block; MiaPaCa-2 HIF-1a luciferase reporter, desferoxamine, overnight; inhibition, % at 18.8 µM; 1,800 compounds, 72% hits; AID 651589;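 active = mean inhibition of the reporter signal across four replicates at the single tested dose of 50% or more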
* hit, by the source's call; x = not tested or not shown.

SMILES | KKLEB tox | ABHD5 PLIN5 PPI | HIF-2a block | Peg3 prom inh | Mdm2 MdmX PPI | CF NFkB inh | HIF-2a inh conf | HIF-1a counter
CCNC(=O)NC(=O)COC(=O)CCCSc1nc2ccccc2s1 | -1.4 | 0.2 | 60.3* | -9.7 | 16.3 | 10.7 | 85.6* | 59.9*
CCN(CC)CCSc1nc(O)c(-c2ccccc2)c(=O)n1-c1ccccc1 | 18.2 | 1.5 | 13.3 | -2.2 | -24.3 | 4.5 | x | x
COc1cc(-c2cc(=O)c3c(O)c(OC)c(OC)c(O)c3o2)ccc1O | -25.6 | -3.2 | 26.9 | 33.5 | 6.4 | 10.1 | x | x
CCCOc1ccc(C(=O)C(CN2CCCC2)c2ccccc2)cc1 (stereo not drawn) | -61.0* | -0.6 | 85.5* | 108.5* | x | 38.5 | -17.7 | 103.9*
Cc1ccccc1CN1C(=O)c2ccccc2S(=O)c2ccc(C(=O)NCCCN3CCOCC3)cc21 (stereo not drawn) | 0.8 | 0.2 | 16.7 | 7.3 | 23.3 | -1.5 | x | x
COc1ccc(-c2csc3ncn(-c4cccc(C)c4)c(=O)c23)cc1OC | -4.3 | 0.7 | 41.2* | 32.1 | 33.1 | 10.2 | 2.0 | 2.4
CSC(SC)=C(C#N)C(=O)c1ccccc1 | -50.0* | -3.8 | 90.2* | 99.2* | 13.0 | 25.6 | 88.6* | -5.1
COC(=O)c1[nH]c2ccccc2c1NC(=O)CN1CCN(C/C=C/c2ccccc2)CC1 | -18.3 | 7.4 | 0.4 | 18.9 | 19.6 | 2.9 | x | x
CCOC(=O)c1c(C)nsc1NC(=O)C1(C)CCN1C(=O)CC (stereo not drawn) | -0.8 | 1.5 | -2.4 | 5.8 | x | 18.6 | x | x
Nc1nc2cc(S(=O)(=O)NC3=NCCCCC3)ccc2s1 | -4.5 | -18.8 | 40.6* | 9.4 | -9.7 | -11.1 | -7.2 | -8.2
Cc1nc(C)c(C(=O)Nc2ncc([N+](=O)[O-])s2)o1 | -2.2 | -1.6 | 56.0* | 37.7 | 9.0 | -3.8 | 58.8* | 35.0
Cc1cccc(C)c1-n1nnnc1C1c2ccccc2C(=O)N1CCOc1ccccc1 (stereo not drawn) | x | 2.9 | -88.9 | x | x | x | x | x
COc1cc2c(cc1OC)C(O)=CC(=O)C2=O | -8.6 | -2.2 | -2.9 | -2.9 | x | -12.4 | x | x
Cc1nc(SCc2ccc(C(=O)O)cc2)nc2c1CCCC2 | 0.5 | 12.8 | 82.3* | 15.0 | 14.4 | 0.4 | 88.9* | 61.7*
COc1ccc(-c2[nH]ncc2-c2ccc(Cl)cc2)c(O)c1 | -10.0 | -3.0 | -8.9 | 42.1 | 43.9 | 21.4 | x | x
CCc1cc(SC#N)cc(CC)c1NC(=O)CCl | -29.9 | -81.9 | 49.2* | 47.3 | 41.3 | 38.6 | 34.8 | -22.9
COc1cc(C2c3[nH]c4ccccc4c3CC3COC(=O)N32)cc(OC)c1O (stereo not drawn) | -24.6 | -11.2 | 12.0 | -13.6 | x | 36.4 | x | x
COC(=O)COc1ccc(S(=O)(=O)NCCC2=CCCCC2)cc1Cl | 12.0 | -3.4 | 56.6* | 15.1 | 2.6 | -9.6 | 22.1 | -9.3
Cc1ccc(NC(=O)c2ccc(N3CCOCC3)c([N+](=O)[O-])c2)cc1S(=O)(=O)N1CCOCC1 | -5.4 | 4.0 | 50.6* | 64.8* | 15.4 | 0.7 | 3.3 | 58.8*
CC(C)(C)c1ccc(C(=O)N2CCCCCC2=O)cc1 | -3.6 | -0.7 | 88.6* | 34.9 | 30.2 | 5.9 | 94.8* | 81.7*
O=C(O)c1ccccc1-c1ccccc1C(=O)NCCCO | 6.6 | -3.8 | 48.2* | -4.9 | 24.6 | -2.3 | 0.9 | -1.4
O=C(CN(c1ccc(Br)cc1)S(=O)(=O)c1ccc(Cl)c([N+](=O)[O-])c1)NCC1CCCO1 (stereo not drawn) | -13.4 | 0.5 | 86.4* | 95.4* | x | 47.9 | 32.0 | 103.0*
COC(=O)c1cn(NC(=O)Cn2nc([N+](=O)[O-])c(Br)c2C)c(=O)c2ccccc12 | 11.8 | 1.7 | 23.5 | 12.2 | -8.8 | -13.5 | x | x
O=C1Nc2cc(C(=O)N3CCc4ccccc4C3)ccc2S/C1=C\c1ccccc1 | 0.1 | -6.0 | 11.9 | 12.8 | 21.4 | 0.4 | x | x
O=C(Nc1ccc([N+](=O)[O-])cc1)Nc1ccc(OC(F)F)c(Cl)c1 | -69.2* | -10.1 | 41.6* | 99.5* | x | 64.1* | -70.4 | 100.1*
SMILES | KKLEB tox | ABHD5 PLIN5 PPI | HIF-2a block | Peg3 prom inh | Mdm2 MdmX PPI | CF NFkB inh | HIF-2a inh conf | HIF-1a counter
Cc1ccc(N2Cc3ccccc3C2=S)cc1 | -3.9 | 3.3 | 84.1* | -269.5 | -96.8 | -6.8 | -218.4 | -74.0
Cc1c(CCC(=O)N2CCC(C(=O)O)(c3ccccc3)CC2)c(=O)oc2cc3oc4c(c3cc12)CCCC4 | 4.2 | -3.7 | 62.7* | -61.0 | -25.1 | 10.6 | 78.5* | 42.7
Cc1ccc2oc(C(=O)N3CCC(O)(c4ccccc4)CC3)c(C)c2c1 | -4.0 | -1.9 | -57.5 | -33.7 | -5.1 | -1.5 | x | x
CC(=O)Nc1ccc(Nc2nc(C)c([N+](=O)[O-])c(N(C)c3ccccc3)n2)cc1 | -6.2 | 0.7 | 80.6* | 29.4 | 23.8 | 0.6 | 91.8* | 93.5*
O=C(O)c1c(NC(=O)N2CCOCC2)sc2c1CCCC2 | -15.6 | 0.9 | 54.9* | -28.4 | 9.6 | -8.2 | -12.2 | 0.7
CCc1ccc(-c2nc(CS(=O)CC(=O)NCc3ccccc3)c(C)o2)cc1 (stereo not drawn) | 0.0 | -3.5 | 50.2* | 52.6* | 17.5 | -3.2 | 44.8* | 55.1*
O=C(C[n+]1ccccc1)c1ccc(-c2ccccc2)cc1 | -22.8 | 11.8 | 9.2 | -8.0 | -0.2 | -8.5 | x | x
CCOC(=O)CNC(=O)CSc1ncnc2c1cnn2Cc1ccccc1 | -9.3 | -9.2 | 48.0* | -3.3 | -32.7 | 14.6 | 20.4 | 16.0
C/C(=N/NC(=O)NC12CC3CC(CC(C3)C1)C2)c1ccccc1 | 18.4 | 4.0 | -7.6 | 0.1 | -27.3 | 2.3 | x | x
CC(Sc1nnc(C(C)Oc2ccccc2F)o1)C(=O)NCc1ccc2c(c1)OCO2 (stereo not drawn) | -9.2 | 1.5 | 1.8 | 13.7 | -21.1 | -11.4 | x | x
Cc1ccc(C(O)c2ncc(-c3ccccc3)[nH]2)c(C)c1 (stereo not drawn) | 4.6 | -8.2 | -29.9 | -9.2 | x | -11.5 | x | x
COc1ccccc1OCC(=O)OC/C(O)=C(\C#N)c1nc2ccccc2[nH]1 | 8.1 | 1.0 | -15.8 | 21.6 | 26.4 | -10.8 | x | x
CCOC(=O)COc1ccc(S(=O)(=O)Nc2cccc(SC)c2)cc1 | -2.9 | 1.4 | 50.2* | 0.7 | 16.3 | 4.1 | 18.1 | -0.8
Cc1[nH]n(-c2ccccc2)c(=O)c1N=Nc1ccc2c(c1)OCCO2 | -1.0 | -0.5 | -311.1 | -290.9 | -175.0 | -2.0 | x | x
Cc1ccc(N(C(=O)c2csnn2)C(C(=O)NC2CCCC2)c2ccccn2)c(C)c1 (stereo not drawn) | 2.0 | 5.6 | 14.5 | 12.8 | 1.2 | -7.2 | x | x
Cc1nn(C)c(C)c1S(=O)(=O)N(CC(=O)NCCCN1CC(C)CC(C)C1)c1ccc(C(C)C)cc1 (stereo not drawn) | -17.0 | -1.2 | -0.8 | 2.1 | 9.5 | 23.8 | x | x
